# KB-V1 cytotox: kills drug-selected multidrug resistant KB-V1 cells | 3.4% of 400,000 active | KB-V1 MDR cells viability, CellTiter-Glo, 72 h | Potency, µM (doses to about 46.1 µM), most hits filed as cytotoxic; further: nearly all actives have a fitted effect of over 60% in size
#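 Cytotoxicity via CellTiter-Glo luminescence after 72 h compound exposure at 37 degrees C. Cells: drug-selected KB-V1 line, DMEM phenol-red free plus 10% FBS. Compounds tested at multiple concentrations; normalized data fitted to concentration-effect curves.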
# DT40 TDP1 no CPT: qHTS for Inhibitors of human tyrosyl-DNA phosphodiesterase 1 (TDP1): qHTS in cells in absence of CPT. DT40 Tdp1-/- hTDP1 cells, no CPT, ATP luminescence, 48 h. Potency, µM (top dose mostly 46.2 µM), without a hit: at the highest dose activity change, negative = growth inhibition, hits mostly inhibitors. 15% of 420,000 active. AID 686978, 2013; further: nearly all actives have a fitted effect of over 55% in size
#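 Seeded 400 DT40-hTDP1 cells/well (vehicle DMSO, no 20 nM CPT); pinned compounds; ≥48 hr at 37 °C; CellTiter-Glo luminescence as viability measure.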
# HT1080 IDH1KD tx: HT-1080 IDH1 knockdown cell toxicity (counter line); HT-1080 IDH1 knockdown viability, ATP luminescence, 48 h; Potency, µM (series often up to 46.1 µM), without a hit: at the highest dose activity, negative = toxicity, hits mostly cytotoxic; 2% of 360,000 active;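 further: 0% = DMSO wells and -100% = cell-free medium wells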
#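 After a 2 h attachment period, IDH1KD HT-1080 cells took pin-transferred compound for 48 h at 37 °C; ATP-based luminescence after 10 min room-temperature reagent incubation reported viability.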
# KB-3-1 tox: kills parental KB-3-1 adenocarcinoma cells. Potency, µM (series often up to 46.1 µM), hits mostly cytotoxic. KB-3-1 viability, CellTiter-Glo ATP luminescence, 72 h. AID 1347075. 1.4% of 400,000 active; further: nearly all actives have a fitted effect of over 60% in size
#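 Using CellTiter-Glo luminescence, growth of non-resistant KB-3-1 adenocarcinoma cells is assessed 72 h after pin-tool compound addition at 37 °C. Normalized responses across the concentration series yield fitted curves.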
# HT1080NT lethal: kills 2HG-producing HT-1080-NT fibrosarcoma cells; Potency, µM (titrated, usually from 46.1 µM), without a hit: at the top dose activity, negative = less viability, hits mostly cytotoxic; 1.6% of 360,000 active; AID 686970; HT-1080-NT fibrosarcoma viability, CellTiter-Glo ATP luminescence, 48 h;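 further: NT is the 2HG producing partner of a matched IDH1 knockdown line; 0% = DMSO-treated cells and -100% = media-only wells without cells; nearly all actives have a fitted effect of over 55% in size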
#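 Compounds were tested in concentration-response format on HT-1080-NT cells for 48 hours at 37 degrees C. Cell viability came from CellTiter-Glo luminescence; curves were classified by r2, response magnitude and activity.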
# TDP1 cell CPT: growth inhibition of DT40 Tdp1-/-;hTDP1 cells with camptothecin (screen for TDP1 inhibitors); chicken DT40 Tdp1-/-;hTDP1 cells + 20 nM CPT, ATP luminescence, 48 h; Potency, µM (series often up to 46.2 µM), for inactives: at the highest dose activity change, negative = growth inhibition, usual class: inhibitors; 12% of 420,000 active; further: nearly all actives have a fitted effect of over 55% in size
#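 Chicken DT40 Tdp1-/- cells stably complemented with human TDP1 were seeded at 400 cells/well in medium containing 20 nM camptothecin, exposed to pin-transferred compounds, and grown at 37 °C for at least 48 hr. Viability was read as ATP luminescence.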
# Numbers without * were called inactive; i = inactive; ? = inconclusive; / = no result given. Shown are actives, neighbours in structure and some others; about 19% of the full set was active somewhere. The call rests on the fitted dose curve; in most records, active means well fitted curve in the direction sought with a large enough effect; inconclusive means small, poorly fitted or top-dose-only effect, or another doubt; inactive means no such curve, though single readings can be large; an effect the other way counts as inactive or inconclusive. Unless noted, on the % scale 0 is the no-effect control and ±100 the full control effect; potency means the concentration at half of the fitted maximal effect.
SMILES,KB-V1 cytotox,DT40 TDP1 no CPT,HT1080 IDH1KD tx,KB-3-1 tox,HT1080NT lethal,TDP1 cell CPT
CCC(c1nnnn1Cc1ccccc1)N1CCN(c2ccccc2)CC1 (stereo not drawn),23.1µM*,?,7.9%,i,-0.9%,-0.9%
O=C(CC1C(=O)N(c2ccccc2)C(=O)N1Cc1ccc(F)cc1)Nc1cccc(F)c1 (stereo not drawn),/,23.1µM*,/,/,/,?
c1ccc(CCNc2cc(-c3ccc4ccccc4c3)nc3ccnn23)nc1,i,?,15.2%,i,15.4%,?
COc1ccc(N2CCN(c3nc4ccc(C(=O)c5ccccc5)cc4n4cnnc34)CC2)cc1,i,-96.1%,/,i,/,16.4µM*
CC1CCCCC1n1c(=S)[nH]c2ccccc2c1=O (stereo not drawn),i,?,11.2µM*,i,12.6µM*,23.1µM*
COc1ccc(S(=O)(=O)NC2CC2)cc1Cl,i,11.0%,8.9%,i,0.4%,15.3%
COc1ccc(N(CC(=O)NCc2ccc(F)cc2)C(=O)c2snc(C(N)=O)c2N)cc1OC,i,-7.2%,-14.1%,i,-6.8%,4.2%
COc1cc(CNc2ccc(O)cc2)cc(Br)c1OCc1ccccc1,i,?,-20.7%,i,?,?
CCOC(=O)c1cc2ccccc2n1C1CCN(C)CC1,?,25.9µM*,-29.3%,i,-29.2%,?
CN(C)c1ccc(/C=C2\C=Nc3ccccc32)cc1,i,?,/,i,/,?
O=S(=O)(c1ccc(Cl)c(C(F)(F)F)c1)N1CCN(c2ccccn2)CC1,?,-23.4%,0.8%,i,-0.8%,0.1%
CC1CCN(S(=O)(=O)c2cc(C(=O)N3CCN(c4ccccc4F)CC3)n(C)c2)CC1,?,?,/,i,/,?
Cc1nn(Cc2ccc([N+](=O)[O-])cc2)c(=O)n1-c1cccc(Cl)c1,?,-24.4%,7.0%,i,-3.0%,0.2%
CC1=C(C(=O)N(C)C)CC(CC(=O)NCCCCc2ccccc2)C(=O)N1CCC1=CCCCC1 (stereo not drawn),i,?,11.9%,i,3.6%,?
COc1cc(NC(=S)Nc2cccc(Cl)c2Cl)c(OC)cc1Cl,i,-25.9%,2.3%,i,1.9%,0.3%
CS(=O)(=O)Nc1cccc(-c2nc(Nc3ccccc3)c3ccccc3n2)c1,/,4.61µM*,/,/,/,9.2µM*
O=C(C1CCN(C2CC(=O)N(c3cccc(Cl)c3)C2=O)CC1)N1CCCC1 (stereo not drawn),?,?,14.1%,i,22.8%,16.4µM*
COc1cccc(CNC(=O)C2=C(C)C(=O)OC23CCC(C)CC3)c1 (stereo not drawn),i,-29.2%,-7.9%,i,2.9%,-29.3%
O=c1c(-c2ccccc2)nc2cnc(Oc3cccc(Cl)c3)nc2n1C[C@H]1CCCO1,/,-29.9%,/,/,/,-13.1%
OCC1(Cc2ccccc2)CCN(C2CCN(c3ccc(F)c(F)c3)CC2)CC1,?,11.6µM*,-23.6%,i,-26.2%,-28.8%
CCN(CC)c1ccc(C(=O)NCc2ccc3c(c2)CCN3C(=O)c2cccc(C)c2)cc1,i,?,/,i,/,?
CN(Cc1ccccc1Cl)C(=O)c1cc2ccccc2o1,i,?,-3.4%,i,-3.1%,?
COc1ccc(N(Cc2cccs2)C(=O)COc2ccc([N+](=O)[O-])cc2)cc1,?,25.9µM*,/,i,/,?

# Source: PubChem BioAssay
